This is an account of results in PubChem BioAssay AID488969 (Vanderbilt High Throughput Screening Facility, 2010).

Over roughly 110,000 compounds, “z-score” has its median near -0.1; the highest 2% begin near 2. Many of the other results were omitted from the sample, so the highest values are more common in it than they were. Activity calls are given as the source filed them.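 Rule for the calls: active = z-score in the third read window above 3 or below -3; inactive = the rest.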

Metabotropic glutamate receptor 8 (Rattus norvegicus), sequence (P70579 whole entry, looked up): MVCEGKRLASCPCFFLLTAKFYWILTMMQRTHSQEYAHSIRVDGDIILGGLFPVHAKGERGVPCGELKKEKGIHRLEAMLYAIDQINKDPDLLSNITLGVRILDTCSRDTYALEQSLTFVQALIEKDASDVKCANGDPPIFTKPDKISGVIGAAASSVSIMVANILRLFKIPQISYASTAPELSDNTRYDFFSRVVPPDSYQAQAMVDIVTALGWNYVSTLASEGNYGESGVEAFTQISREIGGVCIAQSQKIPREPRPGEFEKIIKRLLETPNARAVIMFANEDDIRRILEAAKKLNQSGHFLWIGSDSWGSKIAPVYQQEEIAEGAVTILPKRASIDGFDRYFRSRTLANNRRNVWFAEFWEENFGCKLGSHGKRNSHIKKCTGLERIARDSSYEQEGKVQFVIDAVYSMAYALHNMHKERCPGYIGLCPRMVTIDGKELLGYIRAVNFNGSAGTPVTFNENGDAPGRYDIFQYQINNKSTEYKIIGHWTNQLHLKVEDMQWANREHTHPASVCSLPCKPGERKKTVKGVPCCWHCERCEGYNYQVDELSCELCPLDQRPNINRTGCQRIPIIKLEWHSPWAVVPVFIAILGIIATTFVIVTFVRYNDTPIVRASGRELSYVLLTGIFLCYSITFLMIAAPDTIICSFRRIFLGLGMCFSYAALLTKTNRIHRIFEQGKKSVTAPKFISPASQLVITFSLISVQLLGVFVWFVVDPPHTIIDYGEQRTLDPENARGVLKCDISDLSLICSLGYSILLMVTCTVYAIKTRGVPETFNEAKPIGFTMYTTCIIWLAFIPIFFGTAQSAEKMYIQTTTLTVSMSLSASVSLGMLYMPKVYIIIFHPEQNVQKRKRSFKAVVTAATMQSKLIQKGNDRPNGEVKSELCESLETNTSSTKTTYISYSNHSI

The experiment addresses Metabotropic glutamate receptor 8 (Rattus norvegicus) (UniProt P70579). The experiment can be described thus: rat mGluR8 modulators via GIRK flux, primary screen, cell-based, thallium flux, HTS (AID 488969). Conditions: HEK293 rat mGluR8, GIRK (G protein-gated inwardly rectifying potassium channel) thallium flux, FluoZin2; at 10 µM; stronger effect = higher value; submaximal glutamate (EC20) added with thallium.
As to `COc1ccc(C(CCNCc2ccccc2F)c2ccc(F)cc2)cc1` (stereo not given), the z-score is 3.61 (active). `Fc1ccccc1NC(=S)NNc1ncc(C(F)(F)F)cc1Cl`: the z-score is 1.37. The same measure for `Cc1ccc(CSc2ncnc3c2cnn3-c2ccccc2)cc1`: 0.333; for `COc1ccccc1N1C(=O)CCC1(C#N)c1ccc(Br)cc1` (stereo not given): -0.14; for `O=C(c1ccc2c(=O)n(C3CCCC3)c(=S)[nH]c2c1)N1CCc2ccccc21`: 9.93 (active).

Turning to `CC1CN(CC(=O)c2c(N)n(Cc3ccccc3)c(=O)n(C)c2=O)CC(C)O1` (stereo not given), the z-score is 0.178.

The compound `CCNC(=S)NNC(=O)c1csc(C(C)C)c1` gave a z-score of -0.354. The compound `CCN(CC)CCCn1c(=S)[nH]c2cc(C(=O)OC)ccc2c1=O` returned a z-score of 0.199. The result for `C=CCn1c(=S)[nH]c2sc3c(c2c1=O)CCC3` reads 10.9 (active). For the compound `COc1ccc(NC(=O)NC23CC4CC(CC(C4)C2)C3)cc1OC`, the z-score is -0.136. The result for `CCCN(/C=N/c1sc2c(c1C#N)CCCCC2)CCC` reads -0.155; that for `C=CCn1c(-c2cccs2)nc2ccccc21`, 3.14 (active).

In the case of `Cc1ccc(C(=O)NCCSc2ccc(Cl)cc2)cc1S(=O)(=O)Nc1ccccc1`, the z-score was -0.43. For the compound `CCN(CC)c1ccc2cc(-c3nnc(-c4ccccc4)o3)c(=O)oc2c1`, the z-score is 2.42. Consider `Cc1ccc(C2C(C#N)=C(N)Oc3n[nH]c(-c4ccccc4)c32)o1` (stereo not given), for which the z-score is -0.499. The same measure for `O=C(COc1ccc(F)cc1Br)N1CCc2ccccc21`: -0.0164; for `O=C(NCc1ccc(F)cc1)c1cc(S(=O)(=O)N2CCOCC2)ccc1F`: 0.0221. As for `O=C1CN(C(=O)CSc2nc3ccccc3c(=O)n2Cc2ccc(F)cc2)c2ccccc2N1`, the z-score was 3.79 (active). The result for `CCN1CCCC1CNC(=O)CSCc1nc(-c2ccccc2C)oc1C` (stereo not given) reads 4.01 (active); that for `Cc1onc(-c2ccccc2)c1C(=O)Nc1sc2c(c1C#N)CCC(C)C2` (stereo not given), 0.289; that for `CSC(=NC(C)c1ccccc1)NS(=O)(=O)c1cccs1` (stereo not given), 0.148. The result for `CCOC(=O)c1sc(NC(=O)CN2CCCC2)c(C(=O)OCC)c1C` reads -0.225; that for `CN(CC(=O)Nn1cnnc1)S(=O)(=O)c1ccccc1`, -0.262; that for `Cc1cc(C)c(NC(=O)C2CCCN2C(=O)NC2CCCCC2)c(C)c1` (stereo not given), 1.35.

`O=C(CC12CC3CC(CC(C3)C1)C2)NC(=S)N1CCCCC1` yielded a z-score of 2.58. In the case of `CCOC(=O)C1(C)NC(c2ccco2)C2C(=O)N(c3ccc(C)cc3)C(=O)C21` (stereo not given), the z-score was 0.153. The same measure for `O=C(NC(=S)Nc1ccccn1)c1ccc([N+](=O)[O-])cc1`: 0.166.

For `OC(CNCC1CCCO1)Cn1c2ccc(Br)cc2c2cc(Br)ccc21` (stereo not given), the z-score was 3.72 (active). The same measure for `COc1ccc(OC)c(NS(=O)(=O)c2cc(OC)ccc2OC)c1`: -0.0402; for `CC(NC(=O)c1ccccc1)C(=O)NC1=NCCS1` (stereo not given): 0.0634; for `CCn1c(-c2cc3c(C(F)(F)F)nn(C)c3s2)n[nH]c1=S`: 7 (active). As to `Cn1c(=O)c2c(ncn2CC(=O)N/N=C/c2ccco2)n(C)c1=O`, the z-score is 1.59.

For the compound `CCOC(=O)Cn1c(=N)n(CCOc2cccc(C)c2)c2ccccc21`, the z-score is 3.95 (active). In turn, `CCOC(=O)CC(=O)CSc1nc2cc(C)ccc2cc1C` gave a z-score of 0.9.

For the compound `CCOC(=O)c1cnc(-n2nc(C)cc2C)nc1Nc1ccccc1OC`, the z-score worked out at 0.0785. In turn, `C=CCn1c(=NC(=O)c2ccco2)sc2cc(C(=O)OC)ccc21` showed a z-score of 0.103. In the case of `CCc1nnc(NC(=O)CSc2nc(-c3ccccc3)cc(-c3ccc(OC)cc3)c2C#N)s1`, the z-score was -0.249. The compound `CCOc1ccccc1NC(=O)CN(C)S(=O)(=O)c1cccc2nsnc12` came in with a z-score of -0.173. Take `CCOc1ccc(/C=C2/C(=O)N(c3ccc(OC)cc3)C(=S)N2CC(=O)OC)cc1OCC`: the z-score is 0.273.

`CN(CCC#N)C(=S)Nc1ccc(Oc2ccccc2)cc1` returned a z-score of -0.139.

On to `O=C(NCc1ccccc1)c1cnc2n(c1=O)CCS2`, for which the z-score is -0.0906. On to `O=C(Nc1cccc(F)c1)c1ccccc1-c1ccccc1`, for which the z-score was -0.369. As to `CS(=O)(=O)N1Cc2ccccc2CC1C(=O)OCC(=O)Nc1ccc2ccccc2c1` (stereo not given), the z-score was 0.0644. Compound `CCC(c1nnnn1CCOC)N(Cc1cc2c(C)cc(C)cc2[nH]c1=O)CC1CCCO1` (stereo not given) displayed a z-score of -0.203. The result for `CCOC(=O)C1=C(C)C(c2ccccc2)NC(=S)N1` (stereo not given) reads 0.0117.

In turn, `O=C(CCc1ccccc1)Nc1nnc(-c2cccs2)o1` showed a z-score of 0.129. The result for `CC(C)N=c1scc(-c2cccs2)n1/N=C/c1ccc(O)c(O)c1O` reads 4.07 (active). The same measure for `CCN(CC)S(=O)(=O)c1cc(C)c(C)cc1Br`: 0.329; for `CCC(C)NC(=O)CSc1nc2c(sc3ccccc32)c(=O)n1CCCN1CCOCC1` (stereo not given): 0.452; for `CCOc1ccc(-c2nnc(NC(=O)c3ccc(OCC(C)C)c(OC)c3)o2)cc1`: 10.4 (active). The result for `CCCCn1c(CN(Cc2ccccc2)Cc2ccccc2)nc2c1c(=O)n(C)c(=O)n2C` reads 3.38 (active); that for `Cc1ccc(OCc2nnc(SCC(=O)N3CCc4ccccc43)n2C)cc1`, -0.358; that for `O=C(Nc1ccccc1Br)C1CCC(=O)N1Cc1ccccc1Cl` (stereo not given), 0.19. `Cc1cc(C(=O)COc2nncc3ccccc23)c(C)n1C`: the z-score was 0.0547. The result for `CCOC(=O)CSc1nnc2cc(C)c3ccccc3n12` reads -1.09.

As for `O=C(CN1CCN(Cc2ccccc2)CC1)Nc1cccc(C(F)(F)F)c1`, the z-score is 7.94 (active).

As for `CNC(=O)CN1C(=O)c2cccc3cccc1c23`, the z-score is 0.394.

In the case of `O=C(Nc1nnc(SCc2ccc(F)cc2)s1)C1CC(=O)N(c2ccc3c(c2)OCCO3)C1` (stereo not given), the z-score was 3.68 (active). The result for `CCc1ccc(S(=O)(=O)N(C(=O)c2ccncc2)c2ccc(OC(=O)c3ccncc3)cc2)cc1` reads -0.659; that for `CCc1ccc2c(c1)c(N=NC1=NC(=O)CS1)c(O)n2CC`, 2.98. The result for `CCOC(=O)C1=C(C)NC(C)=C(C(=O)OCC)C1c1ccc(O)cc1` reads -0.238.

Consider `Cc1ccc(NC(=S)NCCO)c(C)c1`, for which the z-score was -0.044. The result for `Cn1c(=O)[nH]c(=O)c2c1nc(NCc1ccccc1)n2CCCc1ccccc1` reads -0.132; that for `C/C(CC(=O)Nc1ccccc1-c1ccccc1)=N\NC(=O)COc1ccc(C)cc1Br`, 0.458; that for `CCc1nc(SCC(=O)N2c3ccccc3CC2C)c2c(C)c(C)sc2n1` (stereo not given), 0.0133. The same measure for `O=C(N1CCOCC1)C12CC3CC(C1)CC(C(=O)N1CCOCC1)(C3)C2`: 0.153.

Take `Cc1cc(C(=O)CSc2n[nH]c(N)n2)c(C)n1-c1cccc(F)c1`: the z-score is -1.69. Compound `COc1ccc(CCC(=O)NCc2cn3ccsc3n2)cc1` registered a z-score of 0.0209.

Consider `CCOc1nc(C)ccc1-c1noc(-c2ccncc2)n1`, for which the z-score turned out to be 0.775. The same measure for `CCCc1nc2ccccc2c(=O)n1/N=C/c1c(C)[nH]n(-c2ccc(C)cc2)c1=O`: 1.38; for `CCCCn1c(SCC(=O)Nc2ccccc2C(F)(F)F)nc2ccsc2c1=O`: 0.00651. Take `CC(C)c1ccc2[nH]c(O)c(N=NC(=S)NCCc3ccccc3)c2c1`: the z-score is 0.396. The result for `O=C(O)CCCN1C(=O)C2C3CCC(O3)C2C1=O` (stereo not given) reads -0.35. Turning to `O=C(NOC(=O)c1ccccc1Cl)c1cccs1`, the z-score is -0.383. Take `CCC(C)NC(=O)C1CCN(c2nc(OC)nc(OC)n2)CC1` (stereo not given): the z-score is 0.12.
